Assay outcomes as filed in PubChem BioAssay.
HPGD block – HPGD (human) dehydrogenase inhibition; P15428; purified HPGD, NADH fluorescence kinetic, PGE2 substrate; Potency, µM, inactives show at the highest dose activity change, negative = inhibition, hits mostly inhibitors; 4.3% of 150,000 active; AID 894; also: potency is read from the fitted curve at half-maximal effect; % is scaled to controls: 0 for no effect and ±100 for the full control effect
Target sequence (P15428 whole entry, looked up): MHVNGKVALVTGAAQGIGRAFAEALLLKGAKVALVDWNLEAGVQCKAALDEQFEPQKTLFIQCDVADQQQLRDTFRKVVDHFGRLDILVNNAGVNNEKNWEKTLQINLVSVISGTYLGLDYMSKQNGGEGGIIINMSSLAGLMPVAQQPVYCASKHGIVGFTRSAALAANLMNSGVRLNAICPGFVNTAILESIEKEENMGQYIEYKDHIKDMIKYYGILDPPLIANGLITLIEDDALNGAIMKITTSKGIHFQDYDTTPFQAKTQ
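NADH formation kinetics: reaction with 30 uM PGE2 and 1 mM NAD+ (final), 20 nM enzyme, Tris-HCl pH 8 with Tween 20, after 15 min compound preincubation at room temperature. Fluorescence change, last versus first of five reads.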
HTT ATP protect – protects HTT-Q103 PC12 cells, measured by ATP. PC12 HTT-Q103 induced, cytoprotection, ATP luminescence, 40 h. Potency, µM (highest dose often 56.4 µM), inactives show cytoprotection (ATP increase), usual class: activators. 0.14% of 230,000 active; active = well fitted curve in the direction sought with a large enough effect; inconclusive = small, poorly fitted or top-dose-only effect, or another doubt; inactive = no such curve, though single readings can be large; an effect the other way counts as inactive or inconclusive; also: potency is read from the fitted curve at half-maximal effect; % of control where 0% means no effect; nearly all actives have a fitted effect of over 45% in size
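ATP quantification (ATPlite) reports survival of PC12 cells in which tebufenozide, 100 nM final, switches on Htt exon 1 with 103 glutamines linked to GFP; compounds are titrated.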
ALDH1A1 inh – blocks purified human ALDH1A1 activity | Purified ALDH1A1, NADH fluorescence, propionaldehyde substrate | 7.3% of 220,000 active | Potency, µM (doses to about 75.3 µM), without a hit: at the top dose activity, negative = inhibition, usual class: inhibitors;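 also: potency is read from the fitted curve at half-maximal effect; plate controls were no enzyme wells and a reference inhibitor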
PNC assembly inh – blocks assembly of the perinucleolar compartment. PC3M PTB-GFP, PNC prevalence imaging, 16 h; hits give low values. activity change (PNC), negative = inhibition, % at 10 µM. 3.1% of 140,000 active;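 active = readout at or below -70, meaning at least 70% loss of cells showing the perinucleolar compartment, a nuclear body marking cancer cells; inconclusive = readout between -30 and a set limit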;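 also: plate controls were DMSO wells for no effect and camptothecin positive control wells for full effect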
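PC3M cells stably expressing PTB-GFP, 750–1000 cells/well, treated 16 h at 37 °C with compound (23 nl of library stock), in duplicate. After paraformaldehyde fixation and Hoechst stain, imaged at 20x; PNC prevalence scored by image analysis.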
HTT aggregate – reduces HttQ103-GFP aggregates in PC12 cells; Potency, µM (titrated, usually from 46.1 µM), for inactives: at the highest dose activity change, negative = inhibition, hits mostly inhibitors; AID 1688; 1.1% of 220,000 active; PC12 HttQ103-GFP aggregates, Acumen cytometry, 40 h; active = well fitted curve in the direction sought with a large enough effect; inconclusive = small, poorly fitted or top-dose-only effect, or another doubt; inactive = no such curve, though single readings can be large; an effect the other way counts as inactive or inconclusive; also: potency is read from the fitted curve at half-maximal effect; % is scaled to controls: 0 for no effect and ±100 for the full control effect; nearly all actives have a fitted effect of over 60% in size
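Compounds (qHTS titration) were added to PC12 cells expressing an ecdysone-driven HTT exon 1 Q103–GFP fusion after induction with 100 nM tebufenozide. Aggregate formation was measured as GFP objects in cell lysates.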
RGS12 GoLoco inh – RGS12 GoLoco-Gai1 interaction inhibition; P63096; Gai1:RGS12 GoLoco peptide FP, rhodamine, 10 min; Potency, µM (highest dose often 61.6 µM), for inactives: top-dose activity, negative = inhibition, actives largely listed as inhibitors; 0.44% of 230,000 active; AID 880; active = well fitted inhibition curve with a large enough effect, not every such curve was filed as active; inactive = no such curve, though single readings can be large or run the other way; also: potency is read from the fitted curve at half-maximal effect; % is scaled to controls: 0 for no effect and ±100 for the full control effect; nearly all actives have a fitted effect of over 30% in size
Active calls of the source: *; [ ] = dose if it differs, or a comment. Rows were chosen to be rich in hits. Some 11% of all compounds tested hit in one or more screens of this group. Unless noted, calls follow the shape of the dose curve; as a rule, active = well fitted inhibition curve with a large enough effect (not every such curve was filed as active); inconclusive = small, poorly fitted or top-dose-only effect, or another doubt; inactive = no such curve, though single readings can be large or run the other way.

Results for COc1cccc(C(=O)NCCC2=CCCCC2)c1 ?
HPGD block: 14µM*; HTT ATP protect: -23%; ALDH1A1 inh: inconclusive; PNC assembly inh: -18; HTT aggregate: -11%; RGS12 GoLoco inh: -11%

How did O=C(Nc1ccccc1Cl)c1ccc(-n2cccn2)c([N+](=O)[O-])c1 do in these assays?
HTT ATP protect: 5%[10 µM]; ALDH1A1 inh: 8.9µM*; HTT aggregate: 10%; RGS12 GoLoco inh: 8%

What do the screens show for `Cc1ccc2nc(-c3ccc(O)cc3)c(Nc3ccc4c(c3)OCCO4)n2c1`?
HPGD block: inconclusive; HTT ATP protect: 7%; ALDH1A1 inh: inconclusive; PNC assembly inh: -5; HTT aggregate: inconclusive; RGS12 GoLoco inh: 8%

Results for O=C(COC(=O)c1cccc(F)c1)Nc1cccnc1Cl ?
HTT ATP protect: -5%; ALDH1A1 inh: 5%; HTT aggregate: 8%; RGS12 GoLoco inh: 6%

What do the screens show for `COc1ccc(CCNc2c([N+](=O)[O-])c(=O)oc3ccccc23)cc1OC`?
HPGD block: 16µM*; HTT ATP protect: 8%; ALDH1A1 inh: 0%; PNC assembly inh: 50; HTT aggregate: 0%; RGS12 GoLoco inh: -4%

What do the screens show for `NC[C@@H]1O[C@H](O[C@@H]2[C@H](O[C@@H]3O[C@H](CO)[C@@H](O)[C@@H]3O)[C@@H](O)[C@@H](N)C[C@H]2N)[C@@H](N)[C@H](O)[C@@H]1O`?
HPGD block: -7%; HTT ATP protect: -7%[40.3 µM]; ALDH1A1 inh: -2%[20.9 µM]; HTT aggregate: -7%[20.6 µM]; RGS12 GoLoco inh: 6%[21.6 µM]

How did O=S(=O)(c1ccccc1)N(CC(F)(F)F)c1ccc(C(O)(C(F)(F)F)C(F)(F)F)cc1 do in these assays?
HPGD block: -5%; HTT ATP protect: -26%; ALDH1A1 inh: 17%; RGS12 GoLoco inh: 7%

How did O=C(c1cccs1)N1CCC(c2nc3c(nnn3Cc3ccccc3)c(=O)[nH]2)CC1 do in these assays?
HTT ATP protect: -5%[10 µM]; ALDH1A1 inh: inconclusive; PNC assembly inh: 16; HTT aggregate: 3%

What do the screens show for `CCC(C)C(NC(=O)C1CCC(C)CC1)C(=O)Nc1cc(OC)ccc1OC` (centres undefined)?
HPGD block: -15%; HTT ATP protect: -36%; ALDH1A1 inh: 5%; PNC assembly inh: -9; HTT aggregate: 3%; RGS12 GoLoco inh: 11%

How did CCOC(=O)c1ccc(CC(=O)c2ccc(O)c(O)c2O)o1 do in these assays?
HTT ATP protect: -3%[10 µM]; ALDH1A1 inh: 10µM*; HTT aggregate: -15%[9.22 µM]; RGS12 GoLoco inh: -18%

How did COc1ccc2nc(SCC(=O)N(C)C3CCCCC3)c(C#N)cc2c1 do in these assays?
HPGD block: inconclusive; HTT ATP protect: -14%[10 µM]; ALDH1A1 inh: 25µM*; PNC assembly inh: 34; HTT aggregate: 10%; RGS12 GoLoco inh: 4%

Results for COc1ccc(C(=O)CSc2nc(C(C)(C)C)nc3ccccc23)cc1 ?
HTT ATP protect: 13%[10 µM]; ALDH1A1 inh: 14µM*; HTT aggregate: 8%[9.22 µM]; RGS12 GoLoco inh: 13%

What do the screens show for `O=C1[C@H]2[C@H]3C=C[C@@H](C4[C@H]3[C@@H]3C(=O)N(CN5CCSCC5)C(=O)[C@H]43)[C@H]2C(=O)N1CN1CCSCC1` (some centres undefined)?
HPGD block: -5%; ALDH1A1 inh: -5%[13.5 µM]; RGS12 GoLoco inh: 8%[14.2 µM]

Results for O=C(NC1CCCCCCC1)c1ccc2c(c1)OCO2 ?
HPGD block: 16µM*; HTT ATP protect: -5%[10 µM]; ALDH1A1 inh: -1%; PNC assembly inh: -7; HTT aggregate: -14%; RGS12 GoLoco inh: -2%

How did OC[C@H]1O[C@@H](n2cnc3c(Nc4ccccc4)ncnc32)[C@H](O)[C@H]1O do in these assays?
HPGD block: -7%; ALDH1A1 inh: inconclusive; RGS12 GoLoco inh: 7%

What do the screens show for `CCC(C)c1ccc(NC(=S)Nc2ccc(OC)cc2C)cc1` (centres undefined)?
HPGD block: 25µM*; HTT ATP protect: 25%[10 µM]; ALDH1A1 inh: 0%; PNC assembly inh: 20; HTT aggregate: -6%; RGS12 GoLoco inh: 1%

What do the screens show for `CCOC(=O)c1oc2cc(O)c(CC)cc2c(=O)c1-c1cscn1`?
HTT ATP protect: -34%; ALDH1A1 inh: -13%; HTT aggregate: -5%; RGS12 GoLoco inh: 6%

Results for Brc1ccc(-c2ncc3ccccn23)cc1 ?
HTT ATP protect: -17%[10 µM]; HTT aggregate: 1%[9.22 µM]; RGS12 GoLoco inh: 3%
